High-throughput results deposited in PubChem BioAssay by National Center for Advancing Translational Sciences (NCATS).
Most compounds without a hit are left out; they make up all but 10% or so of the library.
BAZ2B block – qHTS Assay for Inhibitors of BAZ2B; Bromodomain adjacent to zinc finger domain protein 2B (Homo sapiens), Q9UIF8; AID 504333, 2011; Potency, µM (highest dose often 114 µM), for inactives: top-dose activity change, negative = inhibition, hits mostly inhibitors; AlphaScreen BAZ2B-H3K14Ac peptide displacement; 4.4% of 360,000 active; further: potency means the concentration at half of the fitted maximal effect; on the % scale 0 is the no-effect control and ±100 the full control effect; nearly all actives have a fitted effect of over 60% in size
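BAZ2B 50 nM plus b-H3(5-23)K14Ac 50 nM, PBS pH 7.4/0.01% Tween-20, 30 min RT; compound added (max 110 uM), 30 min RT; streptavidin donor/Ni-chelate acceptor beads 10 ug/mL final, 20 min dark; AlphaScreen read.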
JMJD2A Tudor – qHTS Assay for Inhibitors of JMJD2A-Tudor Domain | Lysine-specific demethylase 4A (Homo sapiens), O75164 | AlphaScreen JMJD2A-Tudor / H3K4me3 peptide binding | Potency, µM (titrated, usually from 114 µM), without a hit: at the highest dose activity change, negative = inhibition, usual class: inhibitors | 4.4% of 390,000 active | AID 504339, 2011; further: potency means the concentration at half of the fitted maximal effect; on the % scale 0 is the no-effect control and ±100 the full control effect; nearly all actives have a fitted effect of over 50% in size
G9a inh – qHTS Assay for Inhibitors of Histone Lysine Methyltransferase G9a; Histone-lysine N-methyltransferase EHMT2 (Homo sapiens), Q96KQ7; G9a H3K9 monomethylation, AlphaScreen, 2 h; Potency, µM (highest dose often 102 µM), for inactives: at the highest dose activity, negative = inhibition, usual class: inhibitors; 8.8% of 350,000 active; AID 504332, 2011; further: potency means the concentration at half of the fitted maximal effect; on the % scale 0 is the no-effect control and ±100 the full control effect; nearly all actives have a fitted effect of over 75% in size
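Chemiluminescent proximity detection of H3K9 monomethylation, read after 10 min bead incubation in the dark. Reaction: 20 nM G9a, 500 nM biotin-H3K9 peptide, 20 uM SAM cofactor, 2 h, room temperature, following 15 min enzyme-compound preincubation.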
HP1b chromo inh – HTS for Inhibitors of HP1-beta Chromodomain Interactions with Methylated Histone Tails; Chromobox protein homolog 1 (Homo sapiens), P83916; AlphaScreen HP1-beta / biotin-H3K9me3 peptide binding; Potency, µM (titrated, usually from 114 µM), for inactives: at the highest dose activity change, negative = inhibition, most hits filed as inhibitors; 0.56% of 390,000 active; further: potency means the concentration at half of the fitted maximal effect; nearly all actives have a fitted effect of over 70% in size
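AlphaScreen: HP1-beta (50 nM) preformed 30 min with biotin-H3(1-18)K9me3 peptide (50 nM) in PBS pH 7.4, 0.01% Tween-20. Compound added for 30 min at RT, then streptavidin donor/nickel chelate acceptor beads (10 ug/mL) for 30 min.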
CtBP-E1A blk – qHTS Assay for Inhibitors of the CtBP/E1A Interaction; CtBP / adenovirus E1A interaction (AlphaScreen); AlphaScreen GST-E1A/His-CtBP binding, 1536-well; hits give low values; activity change, % (concentration not given with the values); 0.49% of 340,000 active; in the data active means activity change below about -65%; inconclusive means mostly about -30% to -63%; further: on the % scale 0 is the no-effect control and ±100 the full control effect
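Protein mix (5X: 125 nM each GST-E1A, His-CtBP) was incubated with pinned compound 2 h at 37 deg C in dark, in 50 mM Tris pH 8.0 buffer with 300 mM NaCl. Glutathione donor and nickel acceptor beads followed; AlphaScreen signal read after 1 h.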
Six1-Eya2 inh – qHTS Assay for Inhibitors of the Six1/Eya2 Interaction | Homeobox protein SIX1 (Homo sapiens) + Protein phosphatase EYA2 (Homo sapiens), … | AlphaScreen GST-Six1/His-Eya2 binding, biochemical; hits give low values | activity change, % (concentration not given with the values) | 0.56% of 360,000 active; in the data active means activity change below about -65%; inconclusive means mostly about -30% to -63%; further: on the % scale 0 is the no-effect control and ±100 the full control effect
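Compounds are tested against tagged Six1 and Eya2 proteins bridged by glutathione donor and nickel acceptor beads; after a one-hour incubation at 37 °C without light, AlphaScreen emission is recorded.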
* hit, by the source's call; ? = inconclusive; . = not tested or not shown; [ ] = remark or other dose. Unless noted, the call rests on the fitted dose curve; in most records, active means well fitted inhibition curve with a large enough effect; inconclusive means small, poorly fitted or top-dose-only effect; inactive means no such curve, though single readings can be large or run the other way.

SMILES	BAZ2B block	JMJD2A Tudor	G9a inh	HP1b chromo inh	CtBP-E1A blk	Six1-Eya2 inh
O=C(NC(Cc1ccccc1)C(=O)OCC(=O)N1CCc2ccccc21)c1ccco1 (stereo not drawn)	-0.9%	-10.9%	14.1µM*	9.4%	-1.1	-7.7
Cc1ccccc1N1CCN(C(=S)c2ccc(-c3ccc([N+](=O)[O-])cc3)o2)CC1	7.94µM*	?	.	?	-2.9	0.3
O=C(N/N=C/c1cccnc1)c1cc2c(ccc3ccccc32)o1	-11.8%	-33.9%	-38.9%[12.7 µM]	29.6%	-12.2	-10.7
CCOc1ccccc1NS(=O)(=O)c1ccc2c(c1)CC(C)N2C(=O)C1CCC1 (stereo not drawn)	0.8%	-22.8%	-9.7%[59 µM]	6.0%	.	.
c1ccc(C(c2ccccc2)N2CCC3(CCNCC3)CC2)cc1	.	.	8.7%[12.7 µM]	.	.	.
CCOC(=O)c1c(C)[nH]c(C)c1S(=O)(=O)NCC(=O)Nc1cccc(C(F)(F)F)c1	-0.8%	-29.5%	7.2%[59 µM]	-11.8%	.	.
COc1ccccc1NS(=O)(=O)c1ccc(OC)c([N+](=O)[O-])c1	-12.9%	-22.5%	2.8%	-7.5%	-2.7	3.0
COc1ccc(-c2cc(C(F)(F)F)nc(SCC(=O)NCc3ccc(Cl)cc3)n2)cc1	4.1%	-12.0%	3.7%[59 µM]	16.7%	.	.
CCCCC1(C)Cc2ccccc2C(=S)N1 (stereo not drawn)	4.3%	-30.9%	-3.1%[59 µM]	1.6%	-15.6	-25.0
CCOc1cc(CNCc2ccccn2)cc(Cl)c1OC	56.2µM*	44.7µM*	?	25.7%	-7.6	-21.9
CC1(C)Cc2c(sc(NC(=O)c3ccco3)c2C#N)CO1	-30.5%	-13.5%	-26.6%[59 µM]	34.0%	-1.2	2.0
COc1ccc(Cn2c(=O)[nH]c3cc(C(=O)NCCCN4CCCCC4)ccc3c2=O)cc1	0.7%	-10.7%	-7.3%[2.33 µM]	30.5%	-1.5	-1.2
COC(=O)c1ccccc1NC(=O)c1sc2nc(C)cc(C)c2c1NC(=O)c1ccccc1Cl	-6.7%	-17.5%	1.5%[59 µM]	13.3%	.	.
COC(=O)c1ccc(C)c(NC(=O)CCc2ccc(OC)c(OC)c2)c1	-4.9%	-21.2%	50.1µM*	16.9%	-4.1	3.5
N#CC1=C2SCCN2C(=O)C(C#N)C12CCCCC2 (stereo not drawn)	-38.2%	-25.4%	22.4µM*	18.6%	-3.4	2.3
COc1ccc(CS(=O)(=O)/C(Cl)=C(/Cl)C(=O)Nc2ccc(OC)nc2)cc1	-6.7%	-21.2%	44.7µM*	26.6%	-17.2	-14.3
CCOc1ccc(C(=O)CN2CCN(S(=O)(=O)c3ccc(Cl)cc3)CC2)cc1	-6.5%	-9.3%	35.5µM*	65.4%	-5.6	-2.2
CCOc1ccc(C(=O)NC(=S)Nc2ccc(N3CCCCC3)cc2)cc1[N+](=O)[O-]	8.91µM*	?	6.31µM*	11.2µM*	?	-27.1
CCOC(=O)c1c(C)[nH]c(CCC(=O)NCc2cccc(OC)c2)c1C	3.6%	-29.9%	-1.6%[59 µM]	8.1%[57 µM]	.	.
COc1cc(NS(=O)(=O)c2ccc(NC(C)=O)cc2)nc(OC)n1	-5.3%	5.2%	2.8%[59 µM]	34.3%	3.0	0.2
O=C(c1ccco1)N1CCN(C(=O)c2cc(-c3ccccc3)nc3ccccc23)CC1	-3.5%[57.1 µM]	?	-15.1%[59 µM]	-2.0%	-13.9	-8.9
Cc1ccc(S(=O)(=O)N2CCC(C(=O)Nc3nnc(-c4ccco4)s3)CC2)cc1	?	-16.0%	-8.6%[12.7 µM]	-7.0%	-6.7	-0.3
COc1ccc(CCn2c(=S)[nH]c(=O)c3[nH]cnc32)cc1OC	.	-6.8%	.	53.3%	.	.
CCOC(=O)c1cc2c(=O)n3ccccc3nc2n(CC2CCCO2)c1=NC(=O)c1cccc(C)c1 (stereo not drawn)	5.7%	-7.2%	-6.2%[59 µM]	25.2%	.	.
Cc1ccc2c(c1)-c1nc(-c3ccc(Cl)cc3)cc(-c3coc4ccccc4c3=O)c1CO2	-21.1%	-6.3%	-26.7%[59 µM]	29.9%	.	.
SMILES	BAZ2B block	JMJD2A Tudor	G9a inh	HP1b chromo inh	CtBP-E1A blk	Six1-Eya2 inh
CC(=O)Nc1cccc(/C(C)=N/NC(=S)NC(C)C)c1	-23.3%	-5.8%	-0.4%	28.7%	-0.8	-8.9
CC(=O)Nc1sc(N/N=C\c2ccccc2Cl)nc1-c1cccs1	14.5%	?	-21.7%[59 µM]	-3.2%	4.3	-13.5
CCOC(=O)C1CCN(Cc2cccc(OCc3ccccc3)c2)CC1	-12.2%	8.91µM*	?	?	.	1.4
Cn1ccc(C(=O)NC(=S)Nc2ccc([N+](=O)[O-])cc2O)n1	-31.6%	-27.7%	25.1µM*	-3.0%	-5.6	-27.6
Cc1cc[n+](CC(=O)c2ccc(NC(=O)c3ccccc3)cc2)cc1	3.9%	-11.9%	?	24.6%	-0.8	-0.8
CCOC(=O)c1ccc(NC(=O)c2cc3c(=O)n(C)c4ccccc4c3n2C)cc1	-6.1%	-18.5%	-4.0%[59 µM]	25.0%	.	.
CCCN(CC(=O)Nc1ccccc1C)C(=O)c1ccc(N2CCCC2)c([N+](=O)[O-])c1	-38.4%	?	14.7%[0.501 µM]	-12.4%	-4.2	-3.7
CNC(=O)[C@@]1(C)C=C[C@@H](Cc2ccccc2)N1C(=O)OC	-16.3%	-23.9%	79.4µM*	0.1%	-6.4	-8.5
Cc1ccc(/C=C2/NC(=O)N(Cc3ccccc3F)C2=O)o1	3.1%	?	31.6µM*	-6.8%	-7.4	-4.1
CCOc1ccc(C=NNc2ccc(S(=O)(=O)Nc3ccccc3C(=O)O)cc2[N+](=O)[O-])cc1	.	22.4µM*	.	39.8µM*	?	?
Cc1nnc(NC(=O)c2ccc(S(=O)(=O)N(C)Cc3ccccc3)cc2)o1	79.4µM*	?	-1.5%	42.7%	-28.2	-20.6
CN(C)S(=O)(=O)c1cccc(-c2nnc(SCc3cc(Cl)cc4c3OCOC4)n2N)c1	-27.1%	39.8µM*	8.91µM*	?	3.5	-0.1
CCCCC(=O)Nc1cccc(NC(=O)c2cccc([N+](=O)[O-])c2)c1	-25.3%	-12.1%	-33.8%	42.7%	.	-0.6
CS(=O)(=O)c1ccc(C(=O)Nc2nc(-c3ccco3)c(-c3ccco3)s2)cc1	39.8µM*	?	10µM*	39.8µM*	-17.4	?
CC(C)CNc1cc(N2CCCC2)ccc1[N+](=O)[O-]	?	?	11.2µM*	-27.9%	7.2	?
CCCCS(=O)CC(COc1ccc(Cl)cc1)OC(=O)c1ccccc1 (stereo not drawn)	26.5%	33.1%	50.1µM*	88.5%	2.7	2.1
CN(C)C1(CN=Cc2cc(Cl)cc([N+](=O)[O-])c2O)CCCCC1	44.7µM*	39.8µM*	?	?	-2.4	-2.9
